The text below walks through data of PubChem BioAssay.

Molecules are shown by their SMILES. Calls of active or inactive are those of the source. The rule behind the calls is not given here.

Pantothenate synthetase (Mycobacterium tuberculosis (strain ATCC 25618 / H37Rv)), sequence (P9WIL5 whole entry, looked up): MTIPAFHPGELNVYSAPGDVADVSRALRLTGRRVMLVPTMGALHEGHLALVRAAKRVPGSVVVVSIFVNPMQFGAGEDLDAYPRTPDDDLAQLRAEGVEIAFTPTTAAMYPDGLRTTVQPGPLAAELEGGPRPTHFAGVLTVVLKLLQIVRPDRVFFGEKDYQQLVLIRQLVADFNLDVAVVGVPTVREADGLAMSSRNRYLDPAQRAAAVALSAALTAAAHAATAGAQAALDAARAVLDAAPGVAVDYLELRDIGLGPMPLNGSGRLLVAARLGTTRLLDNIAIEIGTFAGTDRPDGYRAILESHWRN

The experiment addresses Pantothenate synthetase (Mycobacterium tuberculosis (strain ATCC 25618 / H37Rv)) (UniProt P9WIL5). Put plainly: Recombinant Mtb pantothenate synthetase (PanC) inhibitors, coupled enzyme, confirmatory (AID 375).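 Note: 0% = full reaction with vehicle and 100% = no enzyme background.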 Conditions: coupled enzyme assay; at 10 µM, stronger effect = higher value.
In general, inhibition refers to the change of the read-out against control, counted positive when it falls. On to `COc1nc(Oc2ccc(=O)n(C)n2)nc(N(C)C)n1`, for which the inhibition was 4% (inactive).

On to `Cc1cc2cc(CNC(=O)c3ccc4c(c3)OCO4)ccc2[nH]1`, for which the inhibition was 0% (inactive).

For `O=C(NC1CCCCC1)C(c1ccccc1)N(Cc1ccco1)C(=O)Cn1cnc2ccccc21` (stereo not given), the inhibition was 0% (inactive).

In the case of `Cc1cc(C)n(-c2ccc3cccc(NS(C)(=O)=O)c3n2)n1`, the inhibition is 0% (inactive).

For `CN1CC=C2C(C#N)=C(N)C(C#N)(C#N)[C@H](c3cccc(Cl)c3)C2C1` (stereo not given in full), the inhibition was 0% (inactive).

As for `Cn1c(=O)c2c(nc(CN3CCCCC3)n2CCc2ccccc2)n(C)c1=O`, the inhibition was 1% (inactive).

On to `Cc1c(NC(=O)C(C)OC(=O)COc2cccc3c2OC(C)(C)C3)c(=O)n(-c2ccccc2)n1C` (stereo not given), for which the inhibition was 5% (inactive).

Turning to `O=[N+]([O-])c1cccc2cn[nH]c12`, the inhibition is 0% (inactive).

Regarding `Oc1ccc(C=Nc2cccc3ncccc23)c(O)c1`, the inhibition is 2% (inactive).

As to `Cc1nc2sccn2c(=O)c1CCN1CCC(=C(c2ccc(F)cc2)c2ccc(F)cc2)CC1`, the inhibition was 0% (inactive).

In the case of `O=C(CN1C(=O)c2ccccc2S1(=O)=O)NCc1ccccn1`, the inhibition is 0% (inactive).

For the compound `NC(=O)c1c(NC(=O)CN2CCCC2)sc2c1CCCC2`, the inhibition is 4% (inactive).

On to `CCCC1CCC(C(=O)Nn2cnc3ccccc3c2=O)CC1` (stereo not given), for which the inhibition was 1% (inactive).

With `CCOc1ccc(OCC)c2sc(C)nc12`, the inhibition was 2% (inactive).

As for `COc1ccccc1Oc1coc2c(CN3CCN(C)CC3)c(O)ccc2c1=O`, the inhibition is 0% (inactive).

For the compound `COc1ccc(CCNC(=O)c2cnc3scc(C)n3c2=O)cc1OC`, the inhibition is 0% (inactive).

Regarding `O=S(=O)(c1ccc(S(=O)(=O)N(Cc2ccco2)Cc2ccccc2Cl)cc1)N1CCCC1`, the inhibition is 0% (inactive).

On to `CN(CC(=O)Nc1ccccc1Cl)C(=O)COC(=O)CNC(=O)c1ccc(Br)o1`, for which the inhibition was 0% (inactive).

With `CCCSC1=C(C#N)C(c2ccccc2OCC)CC(=O)N1` (stereo not given), the inhibition is 7% (inactive).

For the compound `Cc1ccc(C)c(N2CCN(CCCNC(=O)Cn3cc4c(n3)CCCCC4)CC2)c1`, the inhibition was 2% (inactive).

For the compound `CCOC(=O)c1nnc2ccnn2c1N`, the inhibition is 0% (inactive).

As for `O=C1c2ccccc2C(Nc2ccc(F)cc2F)N1CCN1CCOCC1` (stereo not given), the inhibition was 0% (inactive).

As for `COc1ccc(CCNc2oc(-c3ccco3)nc2C#N)cc1`, the inhibition is 2% (inactive).

As for `COC(=O)Cn1c(CN2CCN(c3ccccc3F)CC2)nc2c1c(=O)n(C)c(=O)n2C`, the inhibition was 0% (inactive).

With `C=CCn1cnc2c(c1=O)c1nc3ccccc3nc1n2-c1ccc(C)cc1`, the inhibition is 0% (inactive).

For `CN1CCN(S(=O)(=O)c2ccc(NC(=O)Nc3cccc(Cl)c3)cc2)CC1`, the inhibition was 1% (inactive).

Take `c1ccc(Cc2ccc(OCCn3cncn3)cc2)cc1`: the inhibition is 0% (inactive).

With `O=C(Nc1ccc(Br)cc1F)c1sccc1-n1cccc1`, the inhibition is 4% (inactive).

As to `CCOc1ccc(Cc2nn[nH]n2)cc1`, the inhibition was 1% (inactive).

Consider `O=C(NC1CCCC1)C1CC1c1ccccc1` (stereo not given), for which the inhibition was 0% (inactive).

With `O=C(CSc1nccn1-c1cccc(Cl)c1)NC1CCCC1`, the inhibition was 0% (inactive).

For the compound `CCOCCn1cnc2sc(C(=O)Nc3nc(C)c(C(=O)OCC)s3)c(C)c2c1=O`, the inhibition is 13% (inactive).

As to `Nn1cnnc1SCC(=O)Nc1ccc2c(c1)OCCO2`, the inhibition was 0% (inactive).

On to `CCOC(=O)CSc1nnc(CCc2nc3ccccc3[nH]2)n1C`, for which the inhibition is 10% (inactive).

On to `CCOC(=O)C1CCCN(S(=O)(=O)c2cccs2)C1` (stereo not given), for which the inhibition is 6% (inactive).

As for `Cc1c(C(=O)NCc2cccnc2)sc2ncn(CC(=O)N3CCCCC3C)c(=O)c12` (stereo not given), the inhibition is 0% (inactive).

In the case of `COC(=O)c1c(C)oc2ccc(NS(=O)(=O)c3cccs3)cc12`, the inhibition was 0% (inactive).

As to `O=C(NC1CCCC1)c1cc(-c2cccs2)on1`, the inhibition was 6% (inactive).

With `COCCN1C(=O)C(=O)/C(=C(/O)c2cccc(OC)c2)C1c1ccncc1` (stereo not given), the inhibition was 1% (inactive).

In the case of `CCOC(=O)CSC1=C(C#N)C(c2ccc3c(c2)OCO3)CC(=O)N1` (stereo not given), the inhibition was 0% (inactive).
